Screening data (PubChem)
DT40 TDP1 no CPT – qHTS for Inhibitors of human tyrosyl-DNA phosphodiesterase 1 (TDP1): qHTS in cells in absence of CPT; DT40 Tdp1-/- hTDP1 cells, no CPT, ATP luminescence, 48 h; Potency, µM (doses to about 46.2 µM), inactives show top-dose activity change, negative = growth inhibition, usual class: inhibitors; hit rate 15% among 420,000; AID 686978, 2013; further: potency means the concentration at half of the fitted maximal effect; on the % scale 0 is the no-effect control and ±100 the full control effect; nearly all actives have a fitted effect of over 55% in size
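A cellular qHTS used chicken DT40 cells lacking endogenous Tdp1 but carrying stably transfected human TDP1. Compounds were applied without camptothecin, and cell growth kinetics were judged by ATP-dependent luminescence after ≥48 hr.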
IL-1B inflam inh – blocks inflammasome-driven IL-1 beta release; THP-1 LPS/ATP IL-1B secretion, AlphaLISA, 16 h; hits give low values; activity change, % at 57.5 µM; hit rate 4.7% among 360,000; AID 743279; in the data active means activity change below about -50%; inconclusive means mostly about -30% to -49%; further: on the % scale 0 is the no-effect control and ±100 the full control effect
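Secreted IL-1B measured by AlphaLISA bead assay after 16 h compound exposure of THP-1 cells; compounds (final up to 57.5 uM) added 1 h before LPS (250 ng/mL) and ATP (1.25 mM) stimulation; lower signal means less secretion.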
TDP1 inh – TDP1 (human) enzyme inhibition; hit rate 0.28% among 350,000; Potency, µM (titrated, usually from 130 µM), for the others: at the top dose activity change, negative = inhibition, hits mostly inhibitors; AID 485290; recombinant TDP1, AlphaScreen DNA substrate cleavage; further: potency means the concentration at half of the fitted maximal effect; on the % scale 0 is the no-effect control and ±100 the full control effect; nearly all actives have a fitted effect of over 40% in size
Target sequence (Q9NUW8 whole entry, looked up): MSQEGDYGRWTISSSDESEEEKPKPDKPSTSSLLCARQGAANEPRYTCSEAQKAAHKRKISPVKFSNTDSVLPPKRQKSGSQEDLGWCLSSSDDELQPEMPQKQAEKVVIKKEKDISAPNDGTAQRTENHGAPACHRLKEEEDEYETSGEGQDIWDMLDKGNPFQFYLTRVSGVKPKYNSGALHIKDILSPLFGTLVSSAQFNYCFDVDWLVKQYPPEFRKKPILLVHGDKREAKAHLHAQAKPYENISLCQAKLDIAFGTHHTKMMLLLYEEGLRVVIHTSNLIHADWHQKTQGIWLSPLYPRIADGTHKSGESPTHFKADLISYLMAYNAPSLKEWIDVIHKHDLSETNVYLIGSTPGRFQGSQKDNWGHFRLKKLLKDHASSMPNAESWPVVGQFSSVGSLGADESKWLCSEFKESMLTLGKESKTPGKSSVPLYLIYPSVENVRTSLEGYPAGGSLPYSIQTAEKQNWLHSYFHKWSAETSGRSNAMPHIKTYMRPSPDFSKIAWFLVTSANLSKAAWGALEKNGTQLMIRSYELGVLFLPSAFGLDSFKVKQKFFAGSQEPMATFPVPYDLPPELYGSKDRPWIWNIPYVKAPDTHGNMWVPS
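E. coli-derived human Tdp1, 1 nM final. Cpd preinc 15 min RT; substrate 15 nM final, 5 min RT; AS bead mix 10 ug/ml final, 10 min RT. Signal loss = tyrosine-FITC cleavage. No-enzyme wells = max signal.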
TDP1 cell CPT – DT40-hTDP1 cell growth loss with CPT | Potency, µM (doses to about 46.2 µM), inactives show at the top dose activity change, negative = growth inhibition, usual class: inhibitors | hit rate 12% among 420,000 | chicken DT40 Tdp1-/-;hTDP1 cells + 20 nM CPT, ATP luminescence, 48 h; further: potency means the concentration at half of the fitted maximal effect; on the % scale 0 is the no-effect control and ±100 the full control effect; nearly all actives have a fitted effect of over 55% in size
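Chicken DT40 Tdp1-/- cells complemented with human TDP1, 400 cells/well, exposed to compounds plus 20 nM camptothecin for at least 48 h at 37 C; viability read as ATP content by CellTiter-Glo luminescence.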
HepG2 tox-1 – kills HepG2 cells in TGF-b inhibitor counter-screen; AID 588856; Potency, µM (highest dose often 46.1 µM), for the others: at the top dose activity change, negative = cytotoxicity, actives largely listed as cytotoxic; HepG2 CAGA-GFP viability, ATP luminescence, 18 h; hit rate 0.76% among 410,000; further: potency means the concentration at half of the fitted maximal effect
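HepG2 CAGA-GFP cells (1000/well, DMEM with 1% FBS) received compound, then TGF-beta at 500 pg/mL final, and were incubated 18 hours at 37 degrees C. Viability was read by CellTiter-Glo luminescence. Media-only wells were set as complete cell-killing and DMSO as no toxicity.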
TGFb SMAD3 inh – blocks TGF-b signaling | HepG2 CAGA-GFP TGF-b/SMAD3 reporter, GFP fluorescence, 18 h; TGF-beta stimulated, 500 pg/mL final | hit rate 1.2% among 410,000 | Potency, µM (series often up to 46.1 µM), for inactives: at the top dose activity, negative = inhibition, most hits filed as inhibitors; further: potency means the concentration at half of the fitted maximal effect; on the % scale 0 is the no-effect control and ±100 the full control effect; nearly all actives have a fitted effect of over 65% in size
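Inhibition was scored as loss of TGF-beta-induced (500 pg/mL final, 18 hours, 37 degrees C) GFP in HEPG2 cells carrying a CAGA-GFP reporter, in DMEM with 1% FBS. Well GFP was summed per cell; Activity was normalised to unstimulated and stimulated DMSO wells, then concentration-response fitting.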
TGFb confirm – TGF-b pathway inhibition, cherry-pick retest. shares compounds with TGFb SMAD3 inh. Potency, µM (titrated, usually from 46.1 µM), without a hit: at the top dose activity, negative = inhibition, usual class: inhibitors. HepG2 CAGA-GFP TGF-b reporter, GFP fluorescence, 18 h; cells stimulated with TGF-beta, 500 pg/mL. hit rate 63% among 1,600; further: potency means the concentration at half of the fitted maximal effect; on the % scale 0 is the no-effect control and ±100 the full control effect; nearly all actives have a fitted effect of over 65% in size
HepG2 tox-2 – counter-screen for TGF-b inhibitors: cytotoxicity in HepG2 cells; shares compounds with TGFb SMAD3 inh; hit rate 27% among 1,600; HepG2 CAGA-GFP viability, ATP luminescence, 18 h; cells stimulated with TGF-beta, 500 pg/mL; Potency, µM (series often up to 46.1 µM), for the others: at the highest dose activity, negative = cytotoxicity, usual class: inhibitors; further: potency means the concentration at half of the fitted maximal effect; on the % scale 0 is the no-effect control and ±100 the full control effect; nearly all actives have a fitted effect of over 70% in size
CCL64 TGFb inh – TGF-b inhibition, CCL64 orthogonal assay. Potency, µM (titrated, usually from 46.1 µM), without a hit: at the highest dose activity, negative = inhibition, actives largely listed as inhibitors. CCL64 CAGA-GFP reporter, TGF-b stimulated, GFP fluorescence, 18 h. hit rate 41% among 1,600. shares compounds with TGFb SMAD3 inh; further: potency means the concentration at half of the fitted maximal effect; nearly all actives have a fitted effect of over 65% in size
COP TGFb inh – blocks TGF-b signaling in HepG2 COP reporter; HepG2 COP-GFP TGF-b reporter, GFP fluorescence, 18 h; cells stimulated by added recombinant TGF-beta; shares compounds with TGFb SMAD3 inh; Potency, µM (doses to about 46.1 µM), without a hit: top-dose activity, negative = inhibition, usual class: inhibitors; hit rate 3% among 1,600; further: potency means the concentration at half of the fitted maximal effect; nearly all actives have a fitted effect of over 70% in size
Starred values were filed as active, the others as inactive; u = inconclusive; x = no result shown; [ ] = remark or other dose. Only some compounds are listed: those with a hit (about 18% of all), similar ones and a draw of the others. Unless noted, the call rests on the fitted dose curve; in most records, active means well fitted curve in the direction sought with a large enough effect; inconclusive means small, poorly fitted or top-dose-only effect, or another doubt; inactive means no such curve, though single readings can be large; an effect the other way counts as inactive or inconclusive.

SMILES	DT40 TDP1 no CPT	IL-1B inflam inh	TDP1 inh	TDP1 cell CPT	HepG2 tox-1	TGFb SMAD3 inh	TGFb confirm	HepG2 tox-2	CCL64 TGFb inh	COP TGFb inh
CC(=O)OC1=CN(Cc2ccccc2)S(=O)(=O)c2ccccc21	-7.8%	x	1.6%	-3.4%	-16.7%	u	x	x	x	x
Cc1ccc(S(=O)(=O)NC(=O)N2CCCC2)cc1	12.3%	0.0	x	-13.0%	7.4%	-8.1%	x	x	x	x
O=C(C(=Cc1ccc(F)cc1)C(=O)c1ccccc1)c1ccccc1	16.4µM*	-112.0*	x	u	-16.4%	8.91µM*	3.66µM*	u	13µM*	26.9%
CC(C)C[C@H]1CNC(=S)N1C[C@H]1CCCN1C[C@H](CC(C)C)N1C[C@H](Cc2ccc(O)cc2)N(CC2CCCCCC2)C1=S	8.2µM*	-59.0*	x	16.4µM*	11.2µM*	6.31µM*	u	u	u	90.6%
CN(CC(=O)Nc1ccc([N+](=O)[O-])cc1Br)Cc1c(F)cccc1Cl	u	-3.1	5.1%	u	-3.5%	-14.8%	x	x	x	x
CC(C)C[C@H]1CNC(=S)N1CC1CCCN1C[C@H](CC(C)C)N1C[C@H](Cc2ccc(O)cc2)N(CC2CCCCC2)C1=S (some centres undefined)	18.4µM*	0.0	x	u	11.2µM*	10µM*	u	u	u	u
CC(NC(=O)CC(c1ccccc1)c1cc(Cl)ccc1O)c1ccccc1 (centres undefined)	20.6µM*	u	0.0%	14.6µM*	-1.2%	15.8µM*	u	23.1µM*	18.4µM*	57.1%
CCN(CC)c1ccc(NC(=O)c2ccc(=O)[nH]c2)cc1S(=O)(=O)Nc1ccccc1OC	u	-4.3	2.7%	u	7.5%	-16.9%	x	x	x	x
CCCC1N=C2c3ccccc3N=C(SCC(=O)NCCc3ccc(Cl)cc3)N2C1=O (centres undefined)	u	x	1.2%	u	-35.8%	-0.1%	x	x	x	x
COc1cccc(C2C3=C(N=c4s/c(=C\c5cccc(O)c5)c(=O)n42)c2ccccc2CC3)c1OC (centres undefined)	u	-56.5*	1.4%	-115.6%	-27.0%	17.8µM*	5.8µM*	u	2.91µM*	30.6%
Cc1ccc(C)c(NC(=O)Cn2c(=O)n(CCC(=O)NCc3ccc4c(c3)OCO4)c(=O)c3ccccc32)c1	-13.9%	x	0.9%	-17.1%	-13.5%	1.9%	x	x	x	x
COc1ccc(C2c3c(-c4ccccc4O)n[nH]c3C(=O)N2Cc2ccco2)cc1OC (centres undefined)	-20.3%	u	12.6%	-6.5%	4.4%	8.1%	x	x	x	x
CN(Cc1ccc(C(F)(F)F)cc1)C(=O)C1CC(=O)N(Cc2ccco2)C1 (centres undefined)	-17.4%	5.9	0.4%	4.4%	-20.3%	3.0%	x	x	x	x
Nc1ncnc2c1ncn2[C@@H]1O[C@H](C(=O)N2CCN(Cc3ccccn3)CC2)[C@@H](O)[C@H]1O	1.9%	9.3	x	1.4%	-8.1%	3.4%	x	x	x	x
C1=C(CCNc2ncnc3c2[nH]c2ccccc23)CCCC1	0.411µM*	-84.0*	6.9%	0.731µM*	-88.3%	3.55µM*	u	20.6µM*	6.51µM*	24.7%
O=c1c(Cc2ccc(Cl)cc2Cl)c(O)ccn1Cc1ccc(Cl)cc1	u	6.7	2.6%	-2.6%	0.7%	11.2µM*	u	u	u	23.6%
CC(C)C[C@@H](CN1CCCC1CN1C(=S)NC[C@@H]1Cc1ccc(O)cc1)N1C[C@H](Cc2ccc(O)cc2)N(CC2CCCCC2)C1=S (some centres undefined)	14.6µM*	-86.6*	x	20.6µM*	-99.5%	10µM*	8.2µM*	u	u	u
CC(NC(=O)C1CCN(C(=O)Nc2ccccc2)CC1)c1ccccc1 (centres undefined)	-3.1%	-2.6	5.8%[0.505 µM]	-2.7%	7.3%	5.5%	x	x	x	x
Cc1cc(NS(=O)(=O)c2ccc3c(c2)CCC(=O)N3)ccc1F	x	x	0.9%	x	x	x	x	x	x	x
COc1nc(OC)nc(N2CCC(C(=O)NCc3cccs3)CC2)n1	-16.5%	3.7	-2.2%	-16.9%	10.6%	u	x	x	x	x
Clc1ccc2c(NCc3ccccn3)ccnc2c1	-12.6%	12.9	x	u	-29.7%	12.6µM*	2.06µM*	-26.0%	8.2µM*	-1.1%
CCn1cc(C(=O)NCCCN2CCC(C)CC2)c(=O)c2cc(S(=O)(=O)N(C)C3CCCCC3)ccc21	u	-24.3	-0.1%	u	-41.1%	u	x	x	x	x
COc1ccc(/C=C/C(=O)c2cc(F)ccc2OC(=O)c2ccccc2)cc1OC	0.411µM*	u	x	0.411µM*	-55.8%	8.91µM*	u	-2.2%	u	0.0%
CCCCNc1c(-c2ccc(OC)c(SC3CCCCC3)c2)nc2cc(C)ccn12	14.6µM*	-86.4*	6.0%	20.6µM*	-50.4%	20µM*	u	u	16.4µM*	35.1%
CN(C)CCN(C(=O)c1ccc2c(c1)OCCO2)c1nc2c(Cl)cccc2s1	-23.3%	1.4	7.3%	-18.9%	-68.1%	8.7%	x	x	x	x
CCOc1ccccc1Nc1cc(C)nc2nc(C)nn12	2.4%	5.5	-2.6%	9.4%	-8.2%	-10.1%	x	x	x	x
